Experimental data as given in PubChem BioAssay (NCI).
The panel holds about 79,000 compounds, 15% with a hit somewhere; the sample as a whole holds those more often. Calls of active or inactive are those of the source. Cut-off read from the data, not from the text of the source: active = growth inhibition above about 70%; inactive = the rest.

Columns and labels:
[1] = NCI Yeast Anticancer Drug Screen. Data for the rad52 strain (AID 147);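 note: 0% = growth of vehicle-treated control cultures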; settings: S. cerevisiae rad52 mutant growth inhibition, active compounds read high
Summary of the method: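 Vehicle-treated cultures served as the reference for growth inhibition of compound-exposed yeast bearing a DNA repair mutation.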

[2] = NCI Yeast Anticancer Drug Screen. Data for the wt1 strain (AID 149);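 note: 0% = growth of vehicle-treated wt1 cultures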; settings: S. cerevisiae wt1 strain (SPY 50644) growth inhibition, active compounds read high
Summary of the method: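 Measured: growth of wt1 yeast under compound versus vehicle treatment, reported as inhibition.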

[3] = NCI Yeast Anticancer Drug Screen. Data for the rad50EPP+ strain (AID 151);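 note: 0% = growth of vehicle-treated control cultures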; settings: S. cerevisiae rad50 mutant strain, active compounds read high
Summary of the method: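 In this screen, rad50EPP+ yeast were exposed to compounds. Growth inhibition was scored against vehicle-treated controls.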

[4] = NCI Yeast Anticancer Drug Screen. Data for the mgt1 strain (AID 153); settings: S. cerevisiae mgt1 mutant growth inhibition, active compounds read high
Summary of the method: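 mgt1 strain exposed; growth vs vehicle control recorded as inhibition.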

[5] = NCI Yeast Anticancer Drug Screen. Data for the rad50 strain (AID 155);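 note: 0% = growth of vehicle-only cultures of the same strain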; settings: S. cerevisiae rad50 strain growth inhibition, active compounds read high
Summary of the method: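 Growth of the mutant yeast was measured after compound exposure and referenced to vehicle-treated cultures.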

[6] = NCI Yeast Anticancer Drug Screen. Data for the mec2-1 strain (AID 157); settings: S. cerevisiae mec2-1 strain, active compounds read high
Summary of the method: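 Vehicle-treated cultures served as reference for growth inhibition of compound-exposed mec2-1 yeast.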

[7] = NCI Yeast Anticancer Drug Screen. Data for the rad14 strain (AID 159);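 note: 0% = growth of vehicle-treated control cultures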; settings: S. cerevisiae rad14 strain growth inhibition, active compounds read high
Summary of the method: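 Here, inhibition of yeast growth was measured after compound exposure, using a strain with a genetic defect in DNA damage repair and vehicle-treated cultures as the reference.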

[8] = NCI Yeast Anticancer Drug Screen. Data for the sgs1 mgt1 strain (AID 161);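 note: 0% = growth of cultures given vehicle only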; settings: S. cerevisiae sgs1 mgt1 strain, active compounds read high
Summary of the method: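 Inhibition of yeast growth, normalised to vehicle-treated controls, is reported for a strain bearing genetic alterations in DNA damage repair.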

[9] = NCI Yeast Anticancer Drug Screen. Data for the CLN2oe strain (AID 163);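 note: 0% = growth of vehicle-only control cultures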; settings: S. cerevisiae CLN2oe strain, active compounds read high
Summary of the method: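 Inhibition relative to vehicle-treated yeast is reported. Cells: strain with genetic alteration in cell-cycle control, grown with compound.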

[10] = NCI Yeast Anticancer Drug Screen. Data for the cln2 rad14 strain (AID 165);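 note: 0% = growth equal to vehicle treated cultures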; settings: S. cerevisiae cln2 rad14 strain, active compounds read high
Summary of the method: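 Each compound was tested on cln2 rad14 yeast. Inhibition of growth was calculated against vehicle-exposed controls.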

[11] = NCI Yeast Anticancer Drug Screen. Data for the bub3 strain (AID 167); settings: S. cerevisiae bub3 mutant strain, active compounds read high
Summary of the method: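 Whole-cell yeast assay. The mutant strain was incubated with compounds, and growth inhibition was determined by comparison with vehicle-treated cells.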

[12] = NCI Yeast Anticancer Drug Screen. Data for the wt2 strain (AID 169);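 note: 0% = growth of vehicle-treated yeast cultures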; settings: S. cerevisiae wt2 strain growth inhibition, active compounds read high
Summary of the method: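 Inhibition of yeast growth was determined after compound treatment, normalised to controls receiving only vehicle.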

[13] = NCI Yeast Anticancer Drug Screen. Data for the mlh1 strain (AID 171);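 note: 0% = growth of vehicle-treated control cultures of the same strain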; settings: S. cerevisiae mlh1 strain growth inhibition, active compounds read high
Summary of the method: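 Vehicle-normalised growth inhibition of a repair- or checkpoint-altered yeast strain following compound treatment.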

[14] = NCI Yeast Anticancer Drug Screen. Data for the sgs1 strain (AID 173);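 note: 0% = growth of vehicle-only control cultures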; settings: S. cerevisiae sgs1 mutant, active compounds read high
Summary of the method: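 Screen format: yeast with repair or checkpoint alterations, compound exposure, growth read relative to vehicle.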

[15] = NCI Yeast Anticancer Drug Screen. Data for the mlh1 rad18 strain (AID 175); settings: S. cerevisiae mlh1 rad18 strain growth inhibition, active compounds read high
Summary of the method: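 Vehicle-treated cultures served as the reference for growth inhibition in a yeast strain carrying DNA damage repair alterations exposed to each compound.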

[16] = NCI Yeast Anticancer Drug Screen. Data for the rad18 strain (AID 177); settings: S. cerevisiae rad18 mutant growth inhibition, active compounds read high
Summary of the method: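 Test articles were incubated with altered yeast defective in DNA damage repair. Results are given as inhibition of growth versus vehicle.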

[17] = at 5.0 µM (retest, dose inferred, filed as 0.5)
[18] = at 50.0 µM (retest, dose inferred, filed as 5.0)

Measured: growth inhibition

Oc1c(Br)cc(Br)cc1C1CCCCC1
inactive: [1]; at 1.2 µM -13% | [1]; at 3.7 µM -10% | [1]; at 11.0 µM -2% | [2]; at 1.2 µM -21% | [2]; at 3.7 µM -12% | [2]; at 11.0 µM -6% | [3]; at 1.2 µM 9% | [3]; at 3.7 µM 9% | [3]; at 11.0 µM 23% | [3]; at 33.0 µM 39% | [4]; at 1.2 µM 8% | [4]; at 3.7 µM 13% | [4]; at 11.0 µM 22% | [5]; at 1.2 µM -8% | [5]; at 3.7 µM -9% | [5]; [17] 39% | [5]; at 11.0 µM 5% | [6]; at 1.2 µM -9% | [6]; at 3.7 µM -3% | [6]; at 11.0 µM 5% | [7]; at 1.2 µM -22% | [7]; at 3.7 µM -4% | [7]; at 11.0 µM 3% | [8]; [17] -16% | [9]; at 1.2 µM 22% | [9]; at 3.7 µM 13% | [9]; at 11.0 µM 27% | [10]; [17] 41% | [11]; at 1.2 µM 7% | [11]; at 3.7 µM 19% | [11]; [17] 4% | [11]; at 11.0 µM 25% | [12]; at 1.2 µM -23% | [12]; at 3.7 µM -22% | [12]; at 11.0 µM -15% | [13]; at 1.2 µM -26% | [13]; at 3.7 µM -12% | [13]; at 11.0 µM -5% | [14]; at 1.2 µM -25% | [14]; at 3.7 µM -16% | [14]; at 11.0 µM 10% | [15]; [17] 44% | [16]; at 1.2 µM -16% | [16]; at 3.7 µM 1% | [16]; at 11.0 µM 15%
active: [1]; at 33.0 µM 97% | [1]; at 100.0 µM 98% | [2]; at 33.0 µM 97% | [2]; at 100.0 µM 98% | [3]; at 100.0 µM 87% | [4]; at 33.0 µM 97% | [4]; at 100.0 µM 98% | [5]; at 33.0 µM 95% | [5]; [18] 99% | [5]; at 50.0 µM 89.2% | [5]; at 100.0 µM 96% | [6]; [17] 71% | [6]; at 33.0 µM 96% | [6]; [18] 99% | [6]; at 50.0 µM 90.8% | [6]; at 100.0 µM 98% | [7]; at 33.0 µM 97% | [7]; at 100.0 µM 98% | [8]; [18] 98% | [8]; at 50.0 µM 91.8% | [9]; at 33.0 µM 98% | [9]; at 100.0 µM 99% | [10]; [18] 99% | [10]; at 50.0 µM 89.6% | [11]; at 33.0 µM 96% | [11]; [18] 98% | [11]; at 50.0 µM 89.8% | [11]; at 100.0 µM 97% | [12]; at 33.0 µM 91% | [12]; at 100.0 µM 96% | [13]; at 33.0 µM 91% | [13]; at 100.0 µM 96% | [14]; at 33.0 µM 95% | [14]; at 100.0 µM 97% | [15]; [18] 100% | [15]; at 50.0 µM 87.1% | [16]; at 33.0 µM 93% | [16]; at 100.0 µM 97%

O=C(c1ccc(Cl)cc1)C1OC12C(=O)Nc1ccccc12 (stereo unspecified)
inactive: [1]; at 1.2 µM 20% | [2]; at 1.2 µM 1% | [2]; at 3.7 µM 25% | [3]; at 1.2 µM 17% | [4]; at 1.2 µM 31% | [5]; at 1.2 µM 13% | [6]; at 1.2 µM 38% | [7]; at 1.2 µM 24% | [9]; at 1.2 µM 5% | [9]; at 3.7 µM 40% | [11]; at 1.2 µM 43% | [12]; at 1.2 µM 9% | [13]; at 1.2 µM 8% | [14]; at 1.2 µM 8% | [16]; at 1.2 µM 6%
active: [1]; at 3.7 µM 99% | [1]; at 11.0 µM 99% | [1]; at 33.0 µM 99% | [1]; at 100.0 µM 99% | [2]; at 11.0 µM 98% | [2]; at 33.0 µM 98% | [2]; at 100.0 µM 99% | [3]; at 3.7 µM 99% | [3]; at 11.0 µM 99% | [3]; at 33.0 µM 99% | [3]; at 100.0 µM 99% | [4]; at 3.7 µM 100% | [4]; at 11.0 µM 100% | [4]; at 33.0 µM 100% | [4]; at 100.0 µM 99% | [5]; at 3.7 µM 99% | [5]; [17] 100% | [5]; at 11.0 µM 99% | [5]; at 33.0 µM 99% | [5]; [18] 99% | [5]; at 50.0 µM 99.5% | [5]; at 100.0 µM 99% | [6]; at 3.7 µM 99% | [6]; [17] 100% | [6]; at 11.0 µM 99% | [6]; at 33.0 µM 99% | [6]; [18] 100% | [6]; at 50.0 µM 99.7% | [6]; at 100.0 µM 99% | [7]; at 3.7 µM 99% | [7]; at 11.0 µM 99% | [7]; at 33.0 µM 99% | [7]; at 100.0 µM 99% | [8]; [17] 100% | [8]; [18] 100% | [8]; at 50.0 µM 99.5% | [9]; at 11.0 µM 99% | [9]; at 33.0 µM 99% | [9]; at 100.0 µM 98% | [10]; [17] 100% | [10]; [18] 100% | [10]; at 50.0 µM 99.7% | [11]; at 3.7 µM 99% | [11]; [17] 100% | [11]; at 11.0 µM 99% | [11]; at 33.0 µM 99% | [11]; [18] 100% | [11]; at 50.0 µM 99.7% | [11]; at 100.0 µM 99% | [12]; at 3.7 µM 99% | [12]; at 11.0 µM 99% | [12]; at 33.0 µM 99% | [12]; at 100.0 µM 99% | [13]; at 3.7 µM 99% | [13]; at 11.0 µM 99% | [13]; at 33.0 µM 99% | [13]; at 100.0 µM 99% | [14]; at 3.7 µM 99% | [14]; at 11.0 µM 99% | [14]; at 33.0 µM 99% | [14]; at 100.0 µM 99% | [15]; [17] 100% | [15]; [18] 100% | [15]; at 50.0 µM 99.5% | [16]; at 3.7 µM 99% | [16]; at 11.0 µM 99% | [16]; at 33.0 µM 98% | [16]; at 100.0 µM 99%

COc1ccc2sc3cccc(NCCN(C)C)c3c(=O)c2c1
inactive: [1]; at 1.2 µM -3% | [1]; at 3.7 µM -3% | [1]; at 11.0 µM -1% | [1]; at 33.0 µM 2% | [1]; at 100.0 µM 27% | [2]; at 1.2 µM 1% | [2]; at 3.7 µM 6% | [2]; at 11.0 µM 3% | [2]; at 33.0 µM 2% | [2]; at 100.0 µM 10% | [3]; at 1.2 µM 6% | [3]; at 3.7 µM 8% | [3]; at 11.0 µM 17% | [3]; at 33.0 µM 25% | [3]; at 100.0 µM 61% | [4]; at 1.2 µM -1% | [4]; at 3.7 µM -3% | [4]; at 11.0 µM -4% | [4]; at 33.0 µM -3% | [4]; at 100.0 µM 15% | [5]; at 1.2 µM 0% | [5]; at 3.7 µM 1% | [5]; [17] -14% | [5]; at 11.0 µM 2% | [5]; at 33.0 µM 7% | [5]; [18] -10% | [5]; at 50.0 µM 25.2% | [5]; at 100.0 µM 31% | [6]; at 1.2 µM 3% | [6]; at 3.7 µM 4%
